Source: PubChem
IL-1B inflam inh: qHTS for Inhibitors of Inflammasome Signaling: IL-1-beta AlphaLISA Primary Screen; AID 743279, 2014; activity change, % at 57.5 µM; 4.7% of 360,000 active; THP-1 LPS/ATP IL-1B secretion, AlphaLISA, 16 h; hits give low values; in the data active means activity change below about -50%; inconclusive means mostly about -30% to -49%
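THP-1 cells pretreated 1 hr with compounds (up to 57.5 uM final), then stimulated with LPS (250 ng/mL final) plus ATP (1.25 mM final); secreted IL-1B measured by AlphaLISA after 16 hr, decreased signal indicating inhibition.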
TDP1 cell CPT: qHTS for Inhibitors of human tyrosyl-DNA phosphodiesterase 1 (TDP1): qHTS in cells in presence of CPT; 12% of 420,000 active; Potency, µM (highest dose often 46.2 µM), for inactives: at the highest dose activity change, negative = growth inhibition, most hits filed as inhibitors; chicken DT40 Tdp1-/-;hTDP1 cells + 20 nM CPT, ATP luminescence, 48 h; further: potency means the concentration at half of the fitted maximal effect; nearly all actives have a fitted effect of over 55% in size
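Cell growth measured by CellTiter-Glo luminescence after a minimum 48 h, 37 C compound exposure with 20 nM CPT in Tdp1-knockout DT40 cells stably expressing hTDP1, seeded 400/well; qHTS titration format.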
DT40 TDP1 no CPT: qHTS for Inhibitors of human tyrosyl-DNA phosphodiesterase 1 (TDP1): qHTS in cells in absence of CPT; DT40 Tdp1-/- hTDP1 cells, no CPT, ATP luminescence, 48 h; Potency, µM (titrated, usually from 46.2 µM), inactives show at the top dose activity change, negative = growth inhibition, actives largely listed as inhibitors; 15% of 420,000 active; further: potency means the concentration at half of the fitted maximal effect; nearly all actives have a fitted effect of over 55% in size
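A cellular qHTS used chicken DT40 cells lacking endogenous Tdp1 but carrying stably transfected human TDP1. Compounds were applied without camptothecin, and cell growth kinetics were judged by ATP-dependent luminescence after ≥48 hr.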
HT1080 IDH1KD tx: qHTS for induction of synthetic lethality in tumor cells producing 2HG: qHTS for the HT-1080-IDH1KD cell line; Potency, µM (titrated, usually from 46.1 µM), without a hit: at the top dose activity, negative = toxicity, hits mostly cytotoxic; HT-1080 IDH1 knockdown viability, ATP luminescence, 48 h; 2% of 360,000 active; AID 686971, 2013;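 further: potency means the concentration at half of the fitted maximal effect; 0% = DMSO wells and -100% = cell-free medium wells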
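IDH1KD HT-1080 cells, 750/well, RPMI + 5% FBS; compound pinned after 2 h settling; 48 h, 37 °C; CellTiter-Glo luminescence; % activity normalised to DMSO and no-cell wells; curves fitted, classed by r2 and efficacy.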
ALOX12 inh: Primary qHTS assay for inhibitors of human arachidonate 12S-lipoxygenase (ALOX12): Round 2. Potency, µM (highest dose often 108 µM), for inactives: top-dose activity change, negative = inhibition, most hits filed as inhibitors. purified 12hLO, xylenol orange hydroperoxide absorbance. Polyunsaturated fatty acid lipoxygenase ALOX12 (Homo sapiens), P18054. 1.1% of 580,000 active; further: potency means the concentration at half of the fitted maximal effect
Target sequence (P18054 whole entry, looked up): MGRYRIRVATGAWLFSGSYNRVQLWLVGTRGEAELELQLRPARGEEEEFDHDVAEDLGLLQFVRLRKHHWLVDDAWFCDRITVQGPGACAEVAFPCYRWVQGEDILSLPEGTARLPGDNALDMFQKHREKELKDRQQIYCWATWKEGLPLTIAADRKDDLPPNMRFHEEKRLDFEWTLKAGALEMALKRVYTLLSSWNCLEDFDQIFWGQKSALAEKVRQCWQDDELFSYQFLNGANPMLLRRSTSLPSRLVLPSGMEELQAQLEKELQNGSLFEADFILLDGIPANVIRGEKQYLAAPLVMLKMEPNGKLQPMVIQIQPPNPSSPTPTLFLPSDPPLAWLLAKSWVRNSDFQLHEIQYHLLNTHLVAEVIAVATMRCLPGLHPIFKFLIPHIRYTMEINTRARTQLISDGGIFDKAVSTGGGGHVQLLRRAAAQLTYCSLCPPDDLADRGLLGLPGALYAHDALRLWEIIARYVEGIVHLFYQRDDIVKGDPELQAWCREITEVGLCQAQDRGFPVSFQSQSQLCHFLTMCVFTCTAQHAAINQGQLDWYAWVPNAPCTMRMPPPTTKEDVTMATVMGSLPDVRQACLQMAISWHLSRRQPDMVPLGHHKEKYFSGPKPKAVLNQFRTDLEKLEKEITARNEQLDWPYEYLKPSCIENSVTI
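Hydroperoxide product was detected by ferrous iron/xylenol orange as the 573 to 405 nm absorbance ratio. Arachidonic acid at 40 uM (final) was turned over for 30 min at room temperature by 150 nM human 12hLO, pH 7.0 Hepes buffer, after 15 min compound preincubation.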
HT1080-NT tox: qHTS for induction of synthetic lethality in tumor cells producing 2HG: qHTS for the HT-1080-NT fibrosarcoma cell line; HT-1080-NT fibrosarcoma viability, CellTiter-Glo ATP luminescence, 48 h; Potency, µM (titrated, usually from 46.1 µM), inactives show at the highest dose activity, negative = less viability, actives largely listed as cytotoxic; 1.6% of 360,000 active; AID 686970, 2013;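 further: NT is the 2HG producing partner of a matched IDH1 knockdown line; potency means the concentration at half of the fitted maximal effect; 0% = DMSO-treated cells and -100% = media-only wells without cells; nearly all actives have a fitted effect of over 55% in size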
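HT-1080-NT; 750 cells/well; 5% FBS RPMI; 48 h compound, 37 degrees C; CellTiter-Glo luminescence; curve fitting and curve-class assignment.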
Numbers without * were called inactive; u = inconclusive; x = not tested or not shown; [ ] = dose if it differs, or a comment. Only a selection was taken, and hits are over-represented in it overall. Unless noted, the call rests on the fitted dose curve; in most records, active means well fitted curve in the direction sought with a large enough effect; inconclusive means small, poorly fitted or top-dose-only effect, or another doubt; inactive means no such curve, though single readings can be large; an effect the other way counts as inactive or inconclusive. Unless noted, on the % scale 0 is the no-effect control and ±100 the full control effect.

SMILES | IL-1B inflam inh | TDP1 cell CPT | DT40 TDP1 no CPT | HT1080 IDH1KD tx | ALOX12 inh | HT1080-NT tox
Cc1ccc(S(=O)(=O)N2CCN(Cc3nnc(-c4c(-c5ccccc5)noc4C)o3)CC2)cc1 | -10.0 | 14.6µM* | 14.6µM* | -1.8% | 2.2% | 24.2%
S=C(NCCc1ccccc1)N1CCC2CC1c1cc(-c3ccc4c(c3)OCO4)ccc12 (stereo not given) | -9.2 | 8.2µM* | 9.2µM* | u | 28.2µM* | u
COc1cc(C(=O)NC(=S)N(C)Cc2ccccc2)cc(OC)c1OC | 10.8 | 20.6µM* | 8.2µM* | -1.6% | -24.6% | -3.9%
O=S1(=O)C=CC(Nc2cccc(Cl)c2)C1 (stereo not given) | -89.4* | -13.6% | -18.4% | u | -11.9% | 10µM*
COc1cc(/C=C2\SC(=S)N(CCCCC(=O)O)C2=O)ccc1OS(=O)(=O)c1ccc(C)cc1 | -87.3* | u | u | -8.7% | u | -2.3%
Cc1ccc(S(=O)(=O)N(C)CC(=O)Nc2cccc3c2CCCC3)cc1 | 8.1 | -18.3% | u | -11.6% | 34.7% | -1.2%
O=C(CCCCCn1c(SCc2ccncc2)nc2ccccc2c1=O)NCc1ccco1 | u | u | u | 11.2µM* | u | u
Cc1noc(C)c1COc1ccccc1C(=O)N1CCN(S(=O)(=O)c2ccccc2F)CC1 | 3.2 | u | -15.5% | -8.7% | -1.2% | -7.3%
COc1ccc(S(N)(=O)=O)cc1C(=O)NCc1cccnc1-n1ccnc1 | x | x | x | x | 1.4% | x
COc1cccc(C(=O)NCCc2csc3nc(-c4ccccc4F)nn23)c1OC | x | 25.9µM* | 14.6µM* | x | -29.8% | x
O=c1[nH]c2ccc(S(=O)(=O)Nc3c(NC4CCCCC4)c4ccccc4oc3=O)cc2o1 | x | x | x | x | 39.8µM* | x
CC(C)NC(=O)C1Cn2cccc2C(=O)N1 (stereo not given) | x | x | x | x | 11.9% | x
CCOc1ccc(Cl)cc1-c1cc(C(=O)Nc2cc(OC)c(OC)c(OC)c2)[nH]n1 | -16.2 | 20.6µM* | 16.4µM* | u | 14.2% | u
COc1ccccc1CSc1nc2ccccc2s1 | x | x | x | x | -4.1% | x
CCOC(=O)[C@]12CCCC=C1N(Cc1ccccc1)C(=O)[C@H](CC(=O)NCc1cccs1)C2 | -10.2 | -5.1% | -26.0% | -8.1% | -22.3% | -3.9%
O=C(Nc1nc2n(n1)C(c1ccc(Cl)cc1)C=C(c1ccccc1)N2)c1ccco1 (stereo not given) | x | 20.6µM* | 20.6µM* | x | -0.5% | x
CCOc1cc(C(=S)N2CCOCC2)ccc1OS(=O)(=O)c1ccc(C)cc1 | -1.1 | -11.1% | u | -25.8% | -6.0% | -24.5%
O=C(c1ccc2c(c1)OCO2)N1CCC2(CC1)NC(=O)N(Cc1ccccc1)C2=O | x | x | x | x | 4.2% | x
c1ccc(-c2csc3ncnc(NCc4ccccn4)c23)cc1 | 40.7 | 11.6µM* | 9.2µM* | -1.9% | 142.9% | -5.1%
Cc1[nH]n(-c2ccccc2)c(=O)c1/C=C1/C=c2ccccc2=N1 | 18.9 | u | 20.6µM* | -4.8% | -7.4% | -0.6%
C=CCNc1nc(Nc2ccccc2F)nc(OCC)n1 | 0.1 | u | -26.3% | 2.4% | 1.1% | 1.4%
COc1cc(C(=O)Nc2ccccc2N2CCCCC2)cc(OC)c1OC | -20.1 | u | 20.6µM* | -7.7% | -0.3% | 6.3%
COc1ccccc1NS(=O)(=O)c1ccc(C(=O)N2CCCCCC2)cc1 | 6.4 | 18.4µM* | 13µM* | 3.7% | -13.8% | -3.7%
Cc1c(C(=O)NCCc2cccnc2)cnn1-c1nccc(-c2ccccc2F)n1 | x | u | u | x | -1.2% | x
Cc1ccc(NS(=O)(=O)c2ccc(OCC(=O)NCc3ccccn3)cc2)cc1 | 11.2 | 3.66µM* | 4.61µM* | 2.0% | 457.7% | 0.0%
SMILES | IL-1B inflam inh | TDP1 cell CPT | DT40 TDP1 no CPT | HT1080 IDH1KD tx | ALOX12 inh | HT1080-NT tox
O=C(O)c1ccc2c(=O)oc(-c3ccccc3)cc2c1 | x | x | x | x | -16.4% | x
O=C(CSc1ncnc2nc[nH]c12)NCc1ccc(Cl)cc1 | x | x | x | x | -8.1% | x
c1ccc(Oc2nnc(-c3cccs3)c3ccccc23)cc1 | 17.8 | -2.1% | u | 0.7% | -16.0% | -1.5%
CCCCN1C(=O)C(=O)N(CC(=O)N2N=C3/C(=C/c4ccco4)CCCC3C2c2ccco2)C1=O (stereo not given) | -10.2 | 12.0% | -3.4% | 10.0% | 0.0% | 5.7%
Cc1ccc(S(=O)(=O)N(C)C[C@@H]2OCCCC[C@H](C)Oc3ccc(NC(=O)Nc4ccc(F)cc4)cc3C(=O)N([C@H](C)CO)C[C@H]2C)cc1 | -29.0 | 13µM* | 7.31µM* | -26.3% | u | -20.2%
COc1ccc(-c2cnc3c(NC=O)cc(-c4ccc(C(=O)N5CCOCC5)cc4)cn23)cc1OC | u | 4.11µM* | 3.26µM* | 20.6µM* | u | u
Cc1[nH]n(-c2ccc([N+](=O)[O-])cc2)c(=O)c1/C=N/N1CCOCC1 | 0.2 | 11.6µM* | u | u | -22.1% | u
COc1ccc2c(CNCCc3cccs3)c(C(=O)O)n(Cc3ccccc3)c2c1 | x | u | u | x | 0.0% | x
CCOC(=O)c1cc(CC)sc1NC(=O)CSc1nc2ccccc2c(=O)n1Cc1ccco1 | 17.5 | u | u | 16.0% | -9.0% | 9.4%
CN(CC(=O)NC(=O)NCc1ccco1)Cc1cccs1 | x | x | x | x | 0.1% | x
COc1ccccc1[C@@H]1CN(C(=O)Cc2nonc2C)C[C@H]1C(=O)O | x | x | x | x | 15.4% | x
O=C(O)CCC(=O)OCCN(Cc1ccc(Oc2ccc([N+](=O)[O-])cc2)cc1)C(=O)C(Cl)Cl | 4.5 | 18.4µM* | u | -4.6% | -11.8% | 3.8%
CCn1c(-c2cc3c(C(F)(F)F)nn(C)c3s2)n[nH]c1=S | -5.9 | -6.9% | -2.5% | -0.4% | 10µM* | -4.2%
COC(=O)c1ccc(C(=O)OC)c(NC(=O)COC(=O)C2CCC(C(C)(C)C)CC2)c1 (stereo not given) | 29.7 | 23.1µM* | u | -11.1% | -16.0% | -1.2%
CCOn1c(=O)c(-c2cccs2)[n+]([O-])c2ccccc21 | u | -10.5% | -9.0% | 0.0% | 21.4% | -1.0%
CC(=O)NCCc1nc2cc(NC(=O)COc3cccc(C)c3)ccc2n1C | 11.9 | -11.2% | -11.1% | 17.8% | 13.2% | u
CCOC(=O)C1(Cc2ccccc2C)CCCN(S(=O)(=O)CC)C1 (stereo not given) | 3.9 | u | 23.1µM* | 7.4% | 0.0% | 0.3%
